The full data set covers some 8,800 targets. This sample favours those with a hit. About 0.5% of all pairs of compound and target were hits.
Compound: Cn1cc(CNCC2CCN(c3ncc(C(=O)NO)cn3)CC2)c2ccccc21 [quisinostat]
Assay: log2 fold change, soluble protein after heating vs DMSO (PISA); higher = thermal stabilisation; K562 lysate, 10 uM; active = over 0.2 and 3.5 SD of the protein, either way, in both replicates (recomputed)
In short: (§1)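 Soluble protein was defined as the supernatant remaining after 21,000xg for 90 min, following pooling of heated aliquots and adjustment to 0.5% NP-40 at 4°C. Before that, crude K562 extract at 1 mg/mL protein in PBS pH 7.4 with 1 mM MgCl2 was treated with 10 μM compound for 30 min and heated for 3 min across 48°C-58°C. Quantification used TMTpro 16plex LC-MS/MS with channel sums equalised, and values are log-two fold changes in thermal stability relative to solvent controls from duplicates.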

Sequence of UniProt Q15843 (Q15843 whole entry, looked up): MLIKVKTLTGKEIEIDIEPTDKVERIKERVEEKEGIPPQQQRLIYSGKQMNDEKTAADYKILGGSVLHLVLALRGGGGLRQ
Sequence of UniProt Q9HBL8 (Q9HBL8 whole entry, looked up): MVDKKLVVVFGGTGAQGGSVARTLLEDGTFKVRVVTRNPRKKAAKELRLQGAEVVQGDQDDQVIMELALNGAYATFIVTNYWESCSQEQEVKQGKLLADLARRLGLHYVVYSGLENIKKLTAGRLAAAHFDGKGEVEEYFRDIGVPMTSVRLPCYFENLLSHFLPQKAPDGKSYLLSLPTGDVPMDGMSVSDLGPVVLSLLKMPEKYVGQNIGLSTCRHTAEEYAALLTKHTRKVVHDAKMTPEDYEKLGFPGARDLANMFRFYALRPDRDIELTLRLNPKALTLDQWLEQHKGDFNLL
Sequence of UniProt Q9NX02 (Q9NX02 whole entry, looked up): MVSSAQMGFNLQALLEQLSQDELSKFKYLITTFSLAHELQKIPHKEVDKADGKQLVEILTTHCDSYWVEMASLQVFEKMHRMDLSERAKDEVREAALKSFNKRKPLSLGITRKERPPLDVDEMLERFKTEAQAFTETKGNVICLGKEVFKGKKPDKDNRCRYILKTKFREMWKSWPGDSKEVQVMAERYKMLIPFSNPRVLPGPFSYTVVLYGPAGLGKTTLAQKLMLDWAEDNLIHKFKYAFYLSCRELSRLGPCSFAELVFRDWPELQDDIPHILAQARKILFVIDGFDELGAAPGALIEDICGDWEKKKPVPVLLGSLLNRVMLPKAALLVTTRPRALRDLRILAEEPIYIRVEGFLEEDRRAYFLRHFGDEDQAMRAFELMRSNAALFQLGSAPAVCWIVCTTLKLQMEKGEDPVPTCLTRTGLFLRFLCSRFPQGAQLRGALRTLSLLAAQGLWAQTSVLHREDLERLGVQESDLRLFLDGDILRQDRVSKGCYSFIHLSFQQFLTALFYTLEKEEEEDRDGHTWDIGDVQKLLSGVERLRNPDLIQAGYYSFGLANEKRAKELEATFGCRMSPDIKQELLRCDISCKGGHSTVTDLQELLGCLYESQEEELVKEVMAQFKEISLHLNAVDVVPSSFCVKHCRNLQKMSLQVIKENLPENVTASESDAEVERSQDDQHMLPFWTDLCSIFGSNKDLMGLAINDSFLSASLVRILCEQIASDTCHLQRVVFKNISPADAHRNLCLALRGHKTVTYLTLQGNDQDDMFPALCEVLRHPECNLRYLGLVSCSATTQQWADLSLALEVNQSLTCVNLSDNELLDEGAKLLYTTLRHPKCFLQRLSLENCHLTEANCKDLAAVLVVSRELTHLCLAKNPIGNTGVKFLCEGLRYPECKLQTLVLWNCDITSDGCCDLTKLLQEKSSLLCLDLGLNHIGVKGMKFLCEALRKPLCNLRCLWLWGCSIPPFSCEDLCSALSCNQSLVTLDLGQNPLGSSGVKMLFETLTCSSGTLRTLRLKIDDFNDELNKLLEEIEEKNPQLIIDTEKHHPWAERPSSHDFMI
Sequence of UniProt Q9Y5A7 (Q9Y5A7 whole entry, looked up): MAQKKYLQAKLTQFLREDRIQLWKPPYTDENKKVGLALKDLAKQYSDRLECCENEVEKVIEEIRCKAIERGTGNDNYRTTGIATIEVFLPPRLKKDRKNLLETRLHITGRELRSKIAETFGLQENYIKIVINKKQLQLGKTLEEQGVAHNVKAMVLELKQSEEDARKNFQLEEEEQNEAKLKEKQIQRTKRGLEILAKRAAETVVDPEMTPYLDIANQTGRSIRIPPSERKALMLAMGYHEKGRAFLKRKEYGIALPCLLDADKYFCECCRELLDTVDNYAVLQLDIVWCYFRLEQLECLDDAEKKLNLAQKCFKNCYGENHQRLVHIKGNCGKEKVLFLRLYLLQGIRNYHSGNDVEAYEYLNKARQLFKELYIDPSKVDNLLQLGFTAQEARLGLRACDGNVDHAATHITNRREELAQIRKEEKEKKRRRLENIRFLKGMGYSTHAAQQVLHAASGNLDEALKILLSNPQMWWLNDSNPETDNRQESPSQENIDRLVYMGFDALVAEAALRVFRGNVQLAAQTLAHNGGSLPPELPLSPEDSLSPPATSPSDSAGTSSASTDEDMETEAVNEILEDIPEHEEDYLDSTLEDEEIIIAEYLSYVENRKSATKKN
Sequence of UniProt Q9H857 (Q9H857 whole entry, looked up): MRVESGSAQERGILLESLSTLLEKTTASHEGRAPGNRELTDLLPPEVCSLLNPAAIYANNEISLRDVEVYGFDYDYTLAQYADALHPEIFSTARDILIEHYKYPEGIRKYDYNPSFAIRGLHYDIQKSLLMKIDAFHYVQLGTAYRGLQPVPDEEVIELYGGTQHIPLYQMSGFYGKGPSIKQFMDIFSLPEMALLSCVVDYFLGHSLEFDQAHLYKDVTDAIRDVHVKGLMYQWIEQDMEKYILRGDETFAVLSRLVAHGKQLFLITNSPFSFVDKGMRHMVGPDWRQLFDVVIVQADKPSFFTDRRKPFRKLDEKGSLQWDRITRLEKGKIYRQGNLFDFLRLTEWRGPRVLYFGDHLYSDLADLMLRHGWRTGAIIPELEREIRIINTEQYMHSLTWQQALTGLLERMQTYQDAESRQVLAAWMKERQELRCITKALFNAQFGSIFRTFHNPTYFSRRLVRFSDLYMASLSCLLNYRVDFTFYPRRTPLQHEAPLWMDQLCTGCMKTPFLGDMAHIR
Sequence of UniProt Q8IXH7 (Q8IXH7 whole entry, looked up): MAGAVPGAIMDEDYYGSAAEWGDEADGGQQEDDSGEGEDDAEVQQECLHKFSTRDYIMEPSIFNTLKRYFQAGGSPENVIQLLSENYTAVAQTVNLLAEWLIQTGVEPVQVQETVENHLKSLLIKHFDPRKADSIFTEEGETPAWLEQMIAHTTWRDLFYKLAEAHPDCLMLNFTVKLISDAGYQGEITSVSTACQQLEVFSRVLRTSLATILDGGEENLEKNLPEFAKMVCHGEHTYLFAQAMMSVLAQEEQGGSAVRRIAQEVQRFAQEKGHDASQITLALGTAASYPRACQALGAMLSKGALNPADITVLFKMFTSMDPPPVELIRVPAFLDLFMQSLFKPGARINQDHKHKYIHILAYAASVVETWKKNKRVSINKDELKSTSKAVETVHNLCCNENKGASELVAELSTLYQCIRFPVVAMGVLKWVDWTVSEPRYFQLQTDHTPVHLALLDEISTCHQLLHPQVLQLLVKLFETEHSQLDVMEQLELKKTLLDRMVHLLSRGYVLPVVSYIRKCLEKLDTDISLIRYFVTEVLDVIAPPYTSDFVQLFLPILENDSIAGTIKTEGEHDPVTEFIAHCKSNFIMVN
Sequence of UniProt Q6GQQ9 (Q6GQQ9 whole entry, looked up): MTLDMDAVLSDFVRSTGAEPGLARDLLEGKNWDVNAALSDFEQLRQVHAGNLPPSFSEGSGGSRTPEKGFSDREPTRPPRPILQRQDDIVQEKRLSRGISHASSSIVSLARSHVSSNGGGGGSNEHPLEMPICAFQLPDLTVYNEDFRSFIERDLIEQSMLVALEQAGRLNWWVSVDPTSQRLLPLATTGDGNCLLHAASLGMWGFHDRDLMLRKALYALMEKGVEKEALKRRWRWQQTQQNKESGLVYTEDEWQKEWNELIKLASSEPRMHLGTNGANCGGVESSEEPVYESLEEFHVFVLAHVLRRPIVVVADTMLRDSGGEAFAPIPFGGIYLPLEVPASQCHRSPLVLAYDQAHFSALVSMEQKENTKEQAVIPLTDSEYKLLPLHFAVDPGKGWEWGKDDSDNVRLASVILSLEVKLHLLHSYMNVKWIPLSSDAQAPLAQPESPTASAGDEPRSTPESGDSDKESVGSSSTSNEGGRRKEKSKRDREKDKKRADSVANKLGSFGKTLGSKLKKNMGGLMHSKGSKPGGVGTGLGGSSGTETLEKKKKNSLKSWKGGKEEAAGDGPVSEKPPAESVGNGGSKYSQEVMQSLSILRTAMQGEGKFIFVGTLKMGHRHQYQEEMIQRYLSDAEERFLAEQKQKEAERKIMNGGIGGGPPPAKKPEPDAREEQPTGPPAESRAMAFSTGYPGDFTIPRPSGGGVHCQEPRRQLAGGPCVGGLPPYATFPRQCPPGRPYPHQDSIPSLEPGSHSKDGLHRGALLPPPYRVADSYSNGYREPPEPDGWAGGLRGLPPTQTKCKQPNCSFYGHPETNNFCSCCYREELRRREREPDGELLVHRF
Sequence of UniProt Q9BZF3 (Q9BZF3 whole entry, looked up): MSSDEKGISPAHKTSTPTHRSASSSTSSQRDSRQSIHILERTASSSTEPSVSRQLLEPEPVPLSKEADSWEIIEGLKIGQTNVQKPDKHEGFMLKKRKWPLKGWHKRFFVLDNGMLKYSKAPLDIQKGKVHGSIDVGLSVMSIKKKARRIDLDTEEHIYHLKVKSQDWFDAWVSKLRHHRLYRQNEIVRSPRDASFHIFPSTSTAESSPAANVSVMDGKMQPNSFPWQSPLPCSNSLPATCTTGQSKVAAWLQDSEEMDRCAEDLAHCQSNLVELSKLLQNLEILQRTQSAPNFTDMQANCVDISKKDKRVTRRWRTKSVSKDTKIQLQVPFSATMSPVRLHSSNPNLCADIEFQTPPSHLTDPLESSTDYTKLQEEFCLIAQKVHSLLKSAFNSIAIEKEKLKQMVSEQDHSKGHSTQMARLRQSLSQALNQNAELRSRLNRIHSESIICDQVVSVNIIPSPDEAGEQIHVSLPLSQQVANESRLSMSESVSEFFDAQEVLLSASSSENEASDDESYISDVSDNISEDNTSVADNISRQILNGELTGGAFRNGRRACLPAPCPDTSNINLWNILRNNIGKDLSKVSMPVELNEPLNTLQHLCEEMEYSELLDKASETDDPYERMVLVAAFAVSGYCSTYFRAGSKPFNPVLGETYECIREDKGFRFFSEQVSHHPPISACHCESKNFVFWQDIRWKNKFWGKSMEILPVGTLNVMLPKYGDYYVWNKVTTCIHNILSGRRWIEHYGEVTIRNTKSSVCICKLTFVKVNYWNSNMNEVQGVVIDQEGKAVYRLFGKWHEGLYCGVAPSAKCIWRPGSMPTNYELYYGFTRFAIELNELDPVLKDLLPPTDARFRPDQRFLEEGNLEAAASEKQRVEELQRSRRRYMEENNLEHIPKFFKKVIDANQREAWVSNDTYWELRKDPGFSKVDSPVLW
Sequence of UniProt O00483 (O00483 whole entry, looked up): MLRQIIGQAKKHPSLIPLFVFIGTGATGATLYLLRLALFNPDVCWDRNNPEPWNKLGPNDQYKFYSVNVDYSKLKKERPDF

Target | log2 fold change
NTPCR (UniProt Q9BSD7) | -0.088 (inactive)
MTHFD1L (UniProt B7ZM99) | -0.055 (inactive)
NOA1 (UniProt Q8NC60) | -0.089 (inactive)
NT5DC2 isoform 2 (UniProt Q9H857) | -0.002 (inactive)
OTUD7B (UniProt Q6GQQ9) | -0.252 (inactive)
NADK2 (UniProt Q4G0N4) | 0.017 (inactive)
NTMT1 (UniProt Q9BV86) | -0.051 (inactive)
OSGEP (UniProt Q9NPF4) | -0.006 (inactive)
NDUFA4 (UniProt O00483) | 0.104 (inactive)
NUB1 (UniProt Q9Y5A7) | 0.035 (inactive)
NFATC2 (UniProt Q13469) | -0.133 (inactive)
ORC2 (UniProt Q13416) | -0.016 (inactive)
NELFCD (UniProt Q8IXH7) | -0.083 (inactive)
NMRAL1 (UniProt Q9HBL8) | 0.025 (inactive)
PAIP2 (UniProt Q9BPZ3) | 0.007 (inactive)
NCAPD2 (UniProt Q15021) | -0.064 (inactive)
NEDD8 (UniProt Q15843) | 0.034 (inactive)
NFIC (UniProt P08651) | -0.072 (inactive)

Target | log2 fold change
NELFA (UniProt Q9H3P2) | -0.007 (inactive)
NLRP2 (UniProt Q9NX02) | -0.031 (inactive)
OSBPL6 isoform 5 (UniProt Q9BZF3) | -0.07 (inactive)
MTCH2 (UniProt Q9Y6C9) | -0.104 (inactive)
NAA38 isoform 2 (UniProt Q9BRA0) | 0.03 (inactive)
NAP1L5 (UniProt Q96NT1) | 0.068 (inactive)
MT-ND1 (UniProt P03886) | -0.094 (inactive)
NFATC2IP (UniProt Q8NCF5) | 0.019 (inactive)
MYCBP (UniProt Q99417) | -0.058 (inactive)
NIT2 (UniProt Q9NQR4) | 0.004 (inactive)
NEBL (UniProt O76041) | -0.045 (inactive)
NFKBIB (UniProt Q15653) | -0.062 (inactive)
NEK7 (UniProt Q8TDX7) | -0.018 (inactive)
NCOR1 (UniProt O75376) | -0.064 (inactive)
ORC3 isoform 2 (UniProt Q9UBD5) | -0.038 (inactive)
NCK1 (UniProt P16333) | -0.053 (inactive)
NFATC1 (UniProt O95644) | -0.097 (inactive)

Compound: Cn1cncc1[C@@](N)(c1ccc(Cl)cc1)c1ccc2c(c1)c(-c1cccc(Cl)c1)cc(=O)n2C [tipifarnib]
Assay: as above
In short: as §1

Target | log2 fold change
NTPCR (UniProt Q9BSD7) | 0.003 (inactive)
MTHFD1L (UniProt B7ZM99) | -0.01 (inactive)
NOA1 (UniProt Q8NC60) | -0.027 (inactive)
NT5DC2 isoform 2 (UniProt Q9H857) | -0.027 (inactive)
OTUD7B (UniProt Q6GQQ9) | 0.05 (inactive)
NADK2 (UniProt Q4G0N4) | 0.008 (inactive)
NTMT1 (UniProt Q9BV86) | 0.012 (inactive)
OSGEP (UniProt Q9NPF4) | 0.026 (inactive)
NDUFA4 (UniProt O00483) | 0.031 (inactive)
NUB1 (UniProt Q9Y5A7) | 0.003 (inactive)
NFATC2 (UniProt Q13469) | -0.021 (inactive)
ORC2 (UniProt Q13416) | 0.004 (inactive)
NELFCD (UniProt Q8IXH7) | -0.032 (inactive)
NMRAL1 (UniProt Q9HBL8) | 0.01 (inactive)
PAIP2 (UniProt Q9BPZ3) | -0.1 (inactive)
NCAPD2 (UniProt Q15021) | -0.019 (inactive)
NEDD8 (UniProt Q15843) | 0.066 (inactive)
NFIC (UniProt P08651) | 0.014 (inactive)

Target | log2 fold change
NELFA (UniProt Q9H3P2) | 0.024 (inactive)
NLRP2 (UniProt Q9NX02) | -0.008 (inactive)
OSBPL6 isoform 5 (UniProt Q9BZF3) | -0.003 (inactive)
MTCH2 (UniProt Q9Y6C9) | 0.018 (inactive)
NAA38 isoform 2 (UniProt Q9BRA0) | -0.03 (inactive)
NAP1L5 (UniProt Q96NT1) | 0.054 (inactive)
MT-ND1 (UniProt P03886) | -0.125 (inactive)
NFATC2IP (UniProt Q8NCF5) | 0.061 (inactive)
MYCBP (UniProt Q99417) | -0.011 (inactive)
NIT2 (UniProt Q9NQR4) | 0.019 (inactive)
NEBL (UniProt O76041) | 0.008 (inactive)
NFKBIB (UniProt Q15653) | 0.059 (inactive)
NEK7 (UniProt Q8TDX7) | -0.006 (inactive)
NCOR1 (UniProt O75376) | -0.046 (inactive)
ORC3 isoform 2 (UniProt Q9UBD5) | -0.014 (inactive)
NCK1 (UniProt P16333) | 0.018 (inactive)
NFATC1 (UniProt O95644) | 0.006 (inactive)
